Reference: article PMC7862700, “An all-to-all approach to the identification of sequence-specific readers for epigenetic DNA modifications on cytosine”

Experiments:
Assay in all cases: DAPPL (digital affinity profiling via proximity ligation, sequencing); 10 mM Tris-HCl pH 7.5, 50 mM NaCl, 1 mM DTT, 4% glycerol, room temperature, 30 min; GST-TFs on glutathione beads, 16-mer random dsDNA library, 0.1% formaldehyde crosslink after washing; high values mean tight binding
FEV = target: T1, FEV (Homo sapiens, UniProt Q99581 1-238); settings: protein: recombinant; tags: N-terminal GST; dsDNA, one strand shown
T1 sequence: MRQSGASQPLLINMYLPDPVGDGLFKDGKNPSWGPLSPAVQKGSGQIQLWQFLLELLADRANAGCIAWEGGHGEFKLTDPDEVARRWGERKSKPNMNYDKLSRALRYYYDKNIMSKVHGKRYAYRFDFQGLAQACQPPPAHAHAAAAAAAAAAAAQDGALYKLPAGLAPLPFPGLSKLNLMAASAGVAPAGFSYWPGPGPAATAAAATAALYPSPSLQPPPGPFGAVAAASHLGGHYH
Outline: (§1)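 Human transcription factors were made in yeast as GST fusions, captured on glutathione beads and barcoded with DNA. With a tag-only sample included, the pool was incubated with 200 nmole of a random double-stranded 16-mer DNA library in Tris/NaCl/DTT/glycerol buffer at room temperature for 30 min, then crosslinked with 0.1% formaldehyde after washing, ligated by proximity, amplified and sequenced. For binding signal, each hexamer's read frequency for a factor is divided by its frequency for the tag-only sample.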

ETV5 = ETV5 (Homo sapiens, UniProt P41161 1-510); settings: protein: recombinant; tags: N-terminal GST; dsDNA, one strand shown
Outline: as §1

HSF1 = HSF1 (Homo sapiens, UniProt Q00613 1-529); settings: protein: recombinant; tags: N-terminal GST; chain copies: 3; dsDNA, one strand shown
Outline: as §1

SPIC = target: T2, SPIC (Homo sapiens, UniProt Q8N5J4 1-248); settings: protein: recombinant; tags: N-terminal GST; dsDNA, one strand shown
T2 sequence: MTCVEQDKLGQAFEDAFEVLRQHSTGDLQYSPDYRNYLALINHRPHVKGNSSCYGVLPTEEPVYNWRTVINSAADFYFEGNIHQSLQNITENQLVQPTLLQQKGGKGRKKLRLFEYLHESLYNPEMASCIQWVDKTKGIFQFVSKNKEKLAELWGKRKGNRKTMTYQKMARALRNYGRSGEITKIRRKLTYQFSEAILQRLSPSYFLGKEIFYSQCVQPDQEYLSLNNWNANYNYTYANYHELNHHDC
Outline: as §1

ELF4 = ELF4 (Homo sapiens, UniProt Q99607 1-663); settings: protein: recombinant; tags: N-terminal GST; dsDNA, one strand shown
Outline: as §1

ELK4 = target: T3, ELK4 (Homo sapiens, UniProt P28324-2 1-405); settings: protein: recombinant; tags: N-terminal GST; dsDNA, one strand shown
T3 sequence: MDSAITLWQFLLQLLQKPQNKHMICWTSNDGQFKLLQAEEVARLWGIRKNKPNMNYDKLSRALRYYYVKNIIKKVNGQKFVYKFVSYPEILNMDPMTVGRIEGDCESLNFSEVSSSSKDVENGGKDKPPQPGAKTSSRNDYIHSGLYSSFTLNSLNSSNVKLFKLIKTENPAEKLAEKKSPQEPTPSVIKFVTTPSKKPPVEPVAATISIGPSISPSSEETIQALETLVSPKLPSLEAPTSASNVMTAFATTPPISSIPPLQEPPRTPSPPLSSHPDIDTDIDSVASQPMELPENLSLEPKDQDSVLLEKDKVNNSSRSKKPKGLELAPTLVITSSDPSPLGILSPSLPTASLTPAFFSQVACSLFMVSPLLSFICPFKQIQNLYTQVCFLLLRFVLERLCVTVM
Outline: as §1

ETV2 = target: T4, ETV2 (Homo sapiens, UniProt O00321 1-342); settings: protein: recombinant; tags: N-terminal GST; dsDNA, one strand shown
T4 sequence: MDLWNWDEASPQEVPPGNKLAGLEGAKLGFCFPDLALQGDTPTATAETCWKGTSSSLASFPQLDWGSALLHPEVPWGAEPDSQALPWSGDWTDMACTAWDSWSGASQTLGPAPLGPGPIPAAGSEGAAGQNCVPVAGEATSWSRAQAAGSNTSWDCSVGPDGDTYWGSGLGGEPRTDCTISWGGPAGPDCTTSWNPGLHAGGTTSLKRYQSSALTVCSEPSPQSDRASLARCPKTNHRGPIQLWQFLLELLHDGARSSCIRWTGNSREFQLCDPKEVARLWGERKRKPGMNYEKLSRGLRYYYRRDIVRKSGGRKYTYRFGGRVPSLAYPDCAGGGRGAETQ
Outline: as §1

ELF3 = target: T5, ELF3 (Homo sapiens, UniProt P78545 1-371); settings: protein: recombinant; tags: N-terminal GST; dsDNA, one strand shown
T5 sequence: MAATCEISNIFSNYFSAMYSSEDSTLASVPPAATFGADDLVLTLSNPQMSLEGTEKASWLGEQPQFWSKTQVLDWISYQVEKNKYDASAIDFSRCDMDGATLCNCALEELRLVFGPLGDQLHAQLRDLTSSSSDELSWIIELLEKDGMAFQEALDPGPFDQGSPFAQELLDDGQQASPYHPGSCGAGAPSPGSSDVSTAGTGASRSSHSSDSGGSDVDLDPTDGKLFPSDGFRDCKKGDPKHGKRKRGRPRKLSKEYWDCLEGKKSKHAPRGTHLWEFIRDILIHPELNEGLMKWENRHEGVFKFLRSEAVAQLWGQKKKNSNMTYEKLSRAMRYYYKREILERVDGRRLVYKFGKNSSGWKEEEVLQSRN
Outline: as §1

CRX = CRX (Homo sapiens, UniProt O43186 1-299); settings: protein: recombinant; tags: N-terminal GST; dsDNA, one strand shown
Outline: as §1

ETV1 = ETV1 (Homo sapiens, UniProt P50549 1-477); settings: protein: recombinant; tags: N-terminal GST; dsDNA, one strand shown
Outline: as §1

Sequence of ETV1 (P50549 whole entry): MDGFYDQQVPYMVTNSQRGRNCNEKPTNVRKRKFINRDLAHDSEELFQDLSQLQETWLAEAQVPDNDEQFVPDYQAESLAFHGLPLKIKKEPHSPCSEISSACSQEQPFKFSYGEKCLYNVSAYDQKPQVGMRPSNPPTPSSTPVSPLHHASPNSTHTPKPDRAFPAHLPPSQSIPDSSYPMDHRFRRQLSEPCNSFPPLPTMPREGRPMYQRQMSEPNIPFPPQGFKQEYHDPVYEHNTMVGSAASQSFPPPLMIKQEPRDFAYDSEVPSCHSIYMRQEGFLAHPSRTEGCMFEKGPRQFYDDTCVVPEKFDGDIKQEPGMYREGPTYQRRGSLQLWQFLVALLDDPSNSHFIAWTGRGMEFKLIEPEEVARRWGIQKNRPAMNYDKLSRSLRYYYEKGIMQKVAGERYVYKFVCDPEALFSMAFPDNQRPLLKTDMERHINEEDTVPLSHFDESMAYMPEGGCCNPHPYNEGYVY
Sequence of CRX (O43186 whole entry): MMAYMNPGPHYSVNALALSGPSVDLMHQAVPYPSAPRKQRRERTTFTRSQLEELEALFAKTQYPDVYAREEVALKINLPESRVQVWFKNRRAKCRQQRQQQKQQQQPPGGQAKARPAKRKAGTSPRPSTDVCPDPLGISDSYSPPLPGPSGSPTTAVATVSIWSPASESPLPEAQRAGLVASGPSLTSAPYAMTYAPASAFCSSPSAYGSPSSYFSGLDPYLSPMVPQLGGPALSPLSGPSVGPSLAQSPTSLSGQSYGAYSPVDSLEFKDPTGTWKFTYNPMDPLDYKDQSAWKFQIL
Sequence of HSF1 (Q00613 whole entry): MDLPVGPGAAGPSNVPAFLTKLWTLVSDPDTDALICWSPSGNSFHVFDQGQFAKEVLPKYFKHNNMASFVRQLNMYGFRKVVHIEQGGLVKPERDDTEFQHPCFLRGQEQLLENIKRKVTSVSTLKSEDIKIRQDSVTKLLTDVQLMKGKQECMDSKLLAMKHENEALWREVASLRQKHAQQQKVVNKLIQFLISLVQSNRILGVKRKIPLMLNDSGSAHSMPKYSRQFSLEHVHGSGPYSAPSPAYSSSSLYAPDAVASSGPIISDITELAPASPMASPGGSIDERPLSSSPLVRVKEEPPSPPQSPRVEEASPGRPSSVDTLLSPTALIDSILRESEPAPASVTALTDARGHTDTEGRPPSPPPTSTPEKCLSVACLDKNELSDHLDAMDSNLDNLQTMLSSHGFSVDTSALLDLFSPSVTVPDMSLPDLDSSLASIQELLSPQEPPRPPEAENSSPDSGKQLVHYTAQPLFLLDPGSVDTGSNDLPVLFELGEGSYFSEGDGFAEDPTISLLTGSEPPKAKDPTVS
Sequence of ETV5 (P41161 whole entry): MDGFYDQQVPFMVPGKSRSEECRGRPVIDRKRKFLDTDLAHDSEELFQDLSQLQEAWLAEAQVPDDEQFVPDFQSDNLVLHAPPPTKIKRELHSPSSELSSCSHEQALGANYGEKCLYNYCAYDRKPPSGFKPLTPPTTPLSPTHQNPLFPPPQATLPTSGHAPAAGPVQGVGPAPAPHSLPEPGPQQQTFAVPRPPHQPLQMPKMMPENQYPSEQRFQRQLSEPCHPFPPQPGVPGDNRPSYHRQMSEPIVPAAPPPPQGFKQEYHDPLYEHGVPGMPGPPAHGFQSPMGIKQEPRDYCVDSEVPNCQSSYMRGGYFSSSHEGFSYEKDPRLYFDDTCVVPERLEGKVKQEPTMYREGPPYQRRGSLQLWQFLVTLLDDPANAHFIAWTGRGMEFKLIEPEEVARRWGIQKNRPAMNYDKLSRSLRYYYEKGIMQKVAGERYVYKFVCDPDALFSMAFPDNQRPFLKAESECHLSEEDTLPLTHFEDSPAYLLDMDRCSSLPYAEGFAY
Sequence of ELF4 (Q99607 whole entry): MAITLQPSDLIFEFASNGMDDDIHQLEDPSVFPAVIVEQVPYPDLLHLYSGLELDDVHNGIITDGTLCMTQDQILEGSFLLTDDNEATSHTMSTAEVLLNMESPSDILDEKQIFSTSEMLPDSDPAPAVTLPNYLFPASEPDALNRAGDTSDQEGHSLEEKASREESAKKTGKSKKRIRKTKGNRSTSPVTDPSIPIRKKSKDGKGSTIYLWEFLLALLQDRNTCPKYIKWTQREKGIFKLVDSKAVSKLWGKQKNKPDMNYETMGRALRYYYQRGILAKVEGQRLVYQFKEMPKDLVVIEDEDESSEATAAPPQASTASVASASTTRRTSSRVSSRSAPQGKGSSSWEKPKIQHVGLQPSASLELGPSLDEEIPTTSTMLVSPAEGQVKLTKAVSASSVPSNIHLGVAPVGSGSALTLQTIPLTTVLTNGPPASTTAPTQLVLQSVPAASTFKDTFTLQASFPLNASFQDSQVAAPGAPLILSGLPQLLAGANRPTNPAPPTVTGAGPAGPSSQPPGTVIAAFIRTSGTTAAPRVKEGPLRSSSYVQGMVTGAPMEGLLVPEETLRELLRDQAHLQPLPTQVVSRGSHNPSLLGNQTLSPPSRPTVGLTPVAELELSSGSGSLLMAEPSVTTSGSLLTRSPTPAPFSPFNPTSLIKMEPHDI

CTACAA
binding signal (FEV): 1.14 fold enrichment (6-mer frequency, TF over GST control) | binding signal (ETV5): 1.21 fold enrichment (6-mer frequency, TF over GST control) | binding signal (HSF1): 1.16 fold enrichment (6-mer frequency, TF over GST control) | binding signal (SPIC): 1.2 fold enrichment (6-mer frequency, TF over GST control) | binding signal (ELF4): 1.18 fold enrichment (6-mer frequency, TF over GST control) | binding signal (ELK4): 1.21 fold enrichment (6-mer frequency, TF over GST control) | binding signal (ETV2): 1.18 fold enrichment (6-mer frequency, TF over GST control) | binding signal (ELF3): 1.03 fold enrichment (6-mer frequency, TF over GST control) | binding signal (CRX): 1.04 fold enrichment (6-mer frequency, TF over GST control) | binding signal (ETV1): 1.13 fold enrichment (6-mer frequency, TF over GST control)
